High-throughput results from PubChem BioAssay.
Shown are actives, neighbours in structure and some others; about 0.78% of the full set was active somewhere.
BJeLR viability – MLPCN primary cell-based screen for lethality selective to Ras in HRASV12 cells. BJeLR (HRASV12) viability, CellTiter-Glo ATP luminescence, 48 h. inhibition, % (no concentration beside the values). actives 0.17% (n = 300,000). AID 1554, 2009; in the data active means inhibition above about 50%
3CLpro inhibitor – SARS-CoV 3CLpro protease inhibitors, primary screen, biochemical, quenched FRET; Replicase polyprotein 1ab (Severe acute respiratory syndrome coronavirus), P0C6X7; recombinant SARS-CoV 3CLpro, quenched FRET peptide cleavage; inhibition, % at 6 µM; actives 0.14% (n = 290,000); AID 1706, 2009; in the data active means inhibition above about 12%
PriA SSB inh – inhibitors of Klebsiella pneumoniae PriA binding to SSB C-terminal tail, primary screen, biochemical, AlphaScreen; inhibition, % at 33 µM; AID 1272365, 2023; PriA–SSB C-terminal tail interaction (Klebsiella pneumoniae); actives 0.6% (n = 430,000); AlphaScreen SSBct-PriA binding, biotinylated peptide; in the data active means inhibition mostly above about 37%, no sharp cut-off; inactive means mostly below about 20%
A number is an active result; ! = not confirmed by another sample.

`CC(C)Cn1c(=O)c2sccc2n2c(CCCC(=O)NC3CCN(Cc4ccccc4)CC3)nnc12` gave BJeLR viability inactive, 3CLpro inhibitor inactive and PriA SSB inh inactive.
For Cc1nn(C)cc1S(=O)(=O)NCCN1CCOCC1 the results were PriA SSB inh inactive.
For CCCOc1ccc(N)cc1N the results were BJeLR viability inactive, 3CLpro inhibitor inactive and PriA SSB inh 52.
O=C(O)C[C@H](O)C[C@H](O)/C=C/c1c(C2CC2)nc2ccccc2c1-c1ccc(F)cc1 was read as BJeLR viability 52.7.
O=C(CSc1ncc(-c2ccccc2)[nH]1)N1CCCc2ccccc21 was read as PriA SSB inh 39.
`C=CCNc1sc(C(=O)c2ccccc2)c(N)c1-c1nc2ccccc2s1` gave BJeLR viability inactive, 3CLpro inhibitor inactive and PriA SSB inh 54.
c1cnc2c(c1)ccc1c2ccc2cccnc21 was read as PriA SSB inh inactive.
Screening Cc1cc2ncc3c(n2n1)CCN(C(=O)c1sc(-n2cccc2)nc1C)C3 returned PriA SSB inh inactive.
Screening COc1ccc(NC(=S)Nc2ccccc2)cc1 returned BJeLR viability inactive, 3CLpro inhibitor inactive and PriA SSB inh inactive.
C=CCN(c1ccccc1)S(=O)(=O)c1cccc(C(=O)Nc2ccc(N3CCOCC3)cc2)c1 was read as PriA SSB inh 43.
For CN(C(=O)Cc1csc2nc(-c3ccccc3)cn12)C1CCCCC1 the results were PriA SSB inh inactive.
O=C(CSC1=Nc2cccnc2Nc2ccccc21)Nc1cc(Cl)ccc1Cl was read as PriA SSB inh inactive.
For CCCN1CCCc2cc(CCNS(=O)(=O)c3cccc(F)c3)ccc21 the results were PriA SSB inh 65.
Screening CCOC(=O)Cn1cccc(-c2nc(-c3ccsc3)no2)c1=O returned PriA SSB inh inactive.
For COc1ccccc1C1(CNC(=O)c2cccs2)CCOCC1 the results were PriA SSB inh inactive.
Cc1ccc(NC(=O)[C@H](Cc2c[nH]c3ccccc23)NC(=O)[C@@H]2Cc3ccccc3CN2)c(C)c1 was read as BJeLR viability 65, 3CLpro inhibitor inactive and PriA SSB inh inactive.
Cc1cc(C)n(-c2ccc(N3CCN(C(=O)c4ccccc4C(F)(F)F)CC3)nn2)n1 was read as PriA SSB inh inactive.
`CS(=O)(=O)c1ccc(Nc2nc(CC(=O)Nc3ccc4c(c3)OCCO4)cs2)cc1` gave PriA SSB inh inactive.
`Cc1ccc(F)cc1NC(=O)CS(=O)(=O)c1cccs1` gave PriA SSB inh inactive.
Screening CC1CCCC(=CNc2ccc(O)cc2)C1=O (stereo unspecified) returned PriA SSB inh inactive.
Screening O=C(NC(=S)NNC(=O)c1ccccc1O)c1cccnc1 returned BJeLR viability inactive, 3CLpro inhibitor inactive and PriA SSB inh 62.
Screening O=S(=O)(Nc1cccc(-c2nc3ccccc3s2)c1)c1ccc(Cl)s1 returned PriA SSB inh inactive.
`CC(Nc1cc(N2CCN(C(=O)C(C)(C)C)CC2)ccc1[N+](=O)[O-])c1ccccc1` (stereo unspecified) gave BJeLR viability inactive, 3CLpro inhibitor inactive and PriA SSB inh 41.2.
`Cc1ccc(S(=O)(=O)Nc2ccc3nc(-c4cccn4C)[nH]c3c2)cc1` gave BJeLR viability inactive, 3CLpro inhibitor inactive and PriA SSB inh 87.5.
`CNC1=C(N(C(C)=O)c2ccc(Br)cc2)C(=O)c2ccccc2C1=O` gave BJeLR viability 51.0, 3CLpro inhibitor inactive and PriA SSB inh inactive.
`Cc1nn(-c2ccccc2)c(Cl)c1CN(C(=O)CCl)c1ccc(Cl)cc1` gave BJeLR viability 133, 3CLpro inhibitor inactive and PriA SSB inh inactive.
For Cc1ccc2nc(C3CN(C(=O)c4ccsc4)C3)[nH]c2c1 the results were PriA SSB inh inactive.
Screening CCOC(=O)N1CCN(c2cc(=O)n(-c3ccc(Cl)cc3)c(=O)[nH]2)CC1 returned PriA SSB inh inactive.
For C[C@H]1CCc2sc3ncnc(N4CCN(Cc5ccc(Cl)c(Cl)c5)CC4)c3c2C1 the results were PriA SSB inh inactive.
`O=S1(=O)Nc2c(ccc3cccnc23)-c2ccccc21` gave BJeLR viability inactive, 3CLpro inhibitor inactive and PriA SSB inh 97.
Screening COc1ccccc1-c1cn2nnc(C(=O)NCc3c(C)noc3C)c2c(=O)[nH]1 returned PriA SSB inh 25.0.
Screening Cc1ccc(S(=O)(=O)NC(=O)Nc2ccc(N(C)C)cc2)cc1 returned BJeLR viability inactive, 3CLpro inhibitor inactive and PriA SSB inh 82.5.
`CCOC(=O)c1ccc(NC(=O)CS(=O)(=O)c2cn(Cc3ccccc3C)c3ccccc23)cc1` gave PriA SSB inh inactive.
Screening CC(=O)N1N=C(c2ccc([N+](=O)[O-])cc2)CC1c1ccccc1Cl (stereo unspecified) returned BJeLR viability inactive, 3CLpro inhibitor inactive and PriA SSB inh 45.
For CCCN1C(=O)C(NC(C)=O)c2ccccc21 (stereo unspecified) the results were BJeLR viability inactive, 3CLpro inhibitor inactive and PriA SSB inh inactive.
O=C(c1ccc2[nH]ccc2c1)N1CC(c2nc(C3CC3)no2)C1 was read as PriA SSB inh inactive.
For CC(=O)N1CCN(c2ccc(NCc3ccc4c(c3)OCO4)cc2)CC1 the results were BJeLR viability inactive, 3CLpro inhibitor inactive and PriA SSB inh inactive.
`O=C(Nc1ccc2c(c1)N(C(=O)C1CCCC1)CC2)C1CC1` gave PriA SSB inh inactive.
`COc1ccc(N(C(=O)CCl)C(C(=O)NC2CCCCC2)c2cccnc2)cc1` (stereo unspecified) gave BJeLR viability 80.7, 3CLpro inhibitor 21.2 and PriA SSB inh inactive.
`CCOC(=O)N1CCN(c2cc(=O)n(-c3ccccc3Cl)c(=O)[nH]2)CC1` gave BJeLR viability inactive, 3CLpro inhibitor inactive and PriA SSB inh 104.
`COCCN(Cc1ccoc1)C(=O)NCc1cccs1` gave PriA SSB inh inactive.
O=C(NN=Cc1c(O)ccc2ccccc12)c1ccc(S(=O)(=O)N2CCCCC2)cc1 was read as PriA SSB inh inactive.
`Cc1ccc(CNC(=O)CCc2csc(NC(=O)c3ccc[nH]c3=O)n2)cc1` gave PriA SSB inh inactive.
For Cc1cc(C)nc(NC(=O)/C=C/c2ccccc2Cl)n1 the results were BJeLR viability inactive, 3CLpro inhibitor inactive and PriA SSB inh inactive.
COc1ccc(-c2cn3cccnc3n2)cc1NC(=O)c1ccccc1Cl was read as PriA SSB inh inactive.
